This is an account of results in ChEMBL document CHEMBL3988442, “University of Dundee, Small-Polar-MMV Screening Library” (2021).

For the assay, the target named is AMP-activated protein kinase, AMPK (Homo sapiens) (UniProt P54646+O43741+P54619+Q9UGJ0+Q9Y478+Q13131+Q9UGI9). Briefly: AMP-dependent Kinase enzyme assay. An in vitro enzyme assay that detects ADP turnover that is directly proportional to AMPK activity. This uses naive AMPK that is activated during the assay with MK-8722. Particulars: 30 µM. The class given is functional. Details: scale not given: direction of the effect not stated beside the values.
For the compound `CC(C)(C)c1ccc(-n2ncc3c2CCCC3N)cc1` (centres undefined), the Percent Effect came out at 5.4%. Turning to `NC(=O)NC(CC(=O)N1CCc2sccc2C1)c1cccc(Br)c1` (centres undefined), the Percent Effect was 13.9%. Regarding `COCc1c(Br)cccc1NC(=O)CC(F)(F)F`, the Percent Effect was -6.57%. As to `CN(C)c1ccc(C(=O)N2CCC(c3cc4ncccc4[nH]3)CC2)cc1`, the Percent Effect is 21.8%. On to `CCc1nn(C)c(Cl)c1CN(CCOC)Cc1cnn(C)c1`, for which the Percent Effect was 5.81%. In the case of `Cc1ncsc1C(=O)N[C@@H](Cc1ccccc1)C(N)=O` it was 8.09%; in that of `CC(NCc1nnc2n1CCCC2)c1nc(-c2cccs2)no1` (centres undefined), -0.613%. As for `O=C(CCn1cc(Cl)cn1)N1CCCC(O)(CO)CC1` (centres undefined), the Percent Effect was -3.36%.

As to `CCN(C)C[C@@H]1CN(Cc2cnc3c(S(C)(=O)=O)cnn3c2)C[C@@H]1CO`, the Percent Effect was -11.4%. Take `O=C(O)[C@H]1C[C@H](C(=O)NCc2ccncc2)CN(CCC(F)(F)F)C1`: the Percent Effect was -2.07%. On to `Cc1ccc(CNC(CCO)C2CCCCC2)nc1` (centres undefined), for which the Percent Effect turned out to be 2.17%. In the case of `Cc1cc(C)nc(NC2CC(=O)N(C)C2)n1` (centres undefined), the Percent Effect is -3.57%. With `COC(=O)c1occc1Cn1cc(Br)cn1`, the Percent Effect is -0.99%. Take `CC1(c2ncc(CN(CC(=O)O)Cc3ccccc3)cn2)CCCCO1` (centres undefined): the Percent Effect came to 12.9%. The result for `COc1cc(NC2CCCN(c3ncccc3C#N)C2)cc(OC)c1` (centres undefined) reads -37.2%; that for `COc1ccc2cc(C(=O)NCCNc3ccc(C)nn3)[nH]c2c1`, 8.22%; that for `CN(C)c1nc(N)nc(CN2CCCC(c3ccccc3)CC2)n1` (centres undefined), -3.69%. In the case of `CN1CCN([C@H]2CCN(C(=O)c3nn(C)cc3Cl)C[C@H]2CCCO)CC1`, the Percent Effect amounted to 4.08%.

For the compound `Nc1nccnc1C(=O)NC1CCCN(Cc2c(F)cccc2F)C1` (centres undefined), the Percent Effect came to 26.8%. `COc1cc(CN(C)[C@@H]2COC[C@H]2c2ccc(F)cc2)cc(OC)c1`: the Percent Effect is -11.5%. `CC(=O)N1CCCC(C(=O)NCCc2ccc(F)c(Br)c2)C1` (centres undefined): the Percent Effect was found to be 9.28%.

In the case of `CCN(CC)S(=O)(=O)N1CCCC(c2ncc3c(n2)CCN(C)C3)C1` (centres undefined), the Percent Effect was -4.24%. The result for `Cc1ccc(CCCC(=O)N2CC(=O)Nc3cccnc32)s1` reads 2.25%; that for `CSc1ncccc1C(=O)NC(C)c1cccc(N2CCOC2=O)c1` (centres undefined), -0.0368%. The result for `Cc1ccccc1[C@@H]1CN(CCOCCO)C[C@H]1C(=O)O` reads -1.24%. Take `COC(=O)NCC(=O)NC1(C)CCc2ccccc2C1` (centres undefined): the Percent Effect was 12.8%. Take `CCC(C)NC(=O)Nc1cccc(OCCCC#N)c1` (centres undefined): the Percent Effect is -4.6%. Regarding `CCCC1(CO)CCCN(C(=O)CN2CCN(CC)CC2)C1` (centres undefined), the Percent Effect is -3.5%. In the case of `Cc1n[nH]c(C)c1CCC(=O)N1CCc2c(nc[nH]c2=O)C1` it was -0.287%. With `CSCC(C)(O)CNS(=O)(=O)c1ccc(F)cc1` (centres undefined), the Percent Effect is -4.97%.

Take `CC(C)c1nnc2n1CCN(Cc1cccc3c1OCCO3)C2`: the Percent Effect worked out at 12.9%.

For the compound `Cc1cc(C2CCCN(CC(=O)N3CCc4ccccc43)C2)n[nH]1` (centres undefined), the Percent Effect is -5.04%.

Consider `Cc1ccc(CNS(=O)(=O)CCCC#N)cc1F`, for which the Percent Effect is 7.39%. Turning to `CN1C[C@H](c2ccccc2)[C@H]2CN(C(=O)Cc3ccc(O)cc3)CC[C@H]21`, the Percent Effect turned out to be 4.46%.

As to `O=C(NCc1nc[nH]n1)c1cc(COc2ccccc2F)[nH]n1`, the Percent Effect was -3.43%.

Regarding `CN(CCc1ncnn1C1Cc2ccccc2C1)C1CCS(=O)(=O)C1` (centres undefined), the Percent Effect is -4.47%. In the case of `O=C(C1CCOC1)N1CCN(CC(F)(F)F)c2ccccc21` (centres undefined), the Percent Effect was 11.6%.

On to `CCc1cnc(CNC(=O)NCCCO)s1`, for which the Percent Effect turned out to be 9.14%. On to `C=C(C)COc1cccc(CNCc2nc3ccccc3c(=O)[nH]2)c1`, for which the Percent Effect was 1.56%.
